Data on six compounds can be found in PubChem BioAssay.

SMILES strings stand for the structures. Active and inactive are the calls of the source.

One assay has as its target Albumin (Bos taurus) (UniProt P02769). Nature of the assay: bovine serum albumin binders on microarray, profiling panel, artefact control for SMM control protein annotation, biochemical, small-molecule microarray, Alexa647 label, 635/667 nm fluorescence (AID 1118).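 Also: score merges 667 nm emission intensity and signal-to-noise per printed compound spot.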 Particulars: BSA-A647 binding, fluorescence 635 nm, higher = more signal.
Assay [1] in a line: small-molecule microarray binders of probe aXIP, primary screen, biochemical, NeuroSMM set, 635/667 nm fluorescence (AID 1119).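 Also: probe is the protein aXip251-270 applied at 1 µg/mL to compound-printed slides; binding of probe to printed compounds measured as 667 nm fluorescence plus signal to noise.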 Particulars: higher = more signal, called active from +8 up or from −8 down.
Assay [2] is described as follows: small-molecule binders of probe aNOTCH3, primary screen, biochemical, small-molecule microarray, 635/667 nm fluorescence (AID 1120).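 Also: probe is a biotin-tagged antibody raised against NOTCH3 rather than NOTCH3 protein; score merges spot fluorescence near 667 nm with spot signal to noise.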 Particulars: higher = more signal.
A short description of assay [3]: small-molecule binders of probe aNOTCH2, primary screen, biochemical, small-molecule microarray, 635/667 nm fluorescence (AID 1121).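 Also: score merges feature fluorescence read at 667 nm with its signal to noise.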 As to conditions: higher = more signal.
The target in assay [4] is Carbonic anhydrase 2 (Homo sapiens) (UniProt P00918). Nature of the assay: CAII small-molecule binders, profiling panel, biochemical, small-molecule microarray, Alexa647-labelled CAII (AID 1122). As to conditions: CAII-A647 binding fluorescence, higher = more signal.
Assay [5] can be described thus: COS7 lysate on small-molecule microarray, probe aHis, 635 nm (AID 1123).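 Also: z-score combines 667nm fluorescence intensity with signal-to-noise per printed compound spot.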 As to conditions: COS7 cell lysate, fluorescence, higher = more signal.
The nature of assay [6]: compound binding in COS7 lysate, probe aLAP1, primary screen, cell lysate, small-molecule microarray (AID 1124).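 Also: lysate comes from COS7 cells expressing LAP1 and is applied at 0.3 µg/mL; score merges spot fluorescence near 667 nm with signal-to-noise over triplicate slides.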 As to conditions: probe aLAP1, fluorescence, higher = more signal.
The subject of a further assay is Sam68 (KHDRBS1). The assay is described as follows: Sam68 small-molecule binders, primary screen, biochemical, small-molecule microarray, 635 nm fluorescence (AID 1125).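 Also: score merges 667 nm channel intensity with signal to noise over triplicate slides.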 As to conditions: small-molecule microarray binding, higher = more signal.
Assay [7] relates to Chordin-like protein 2 (CHRDL2). Nature of the assay: CHRDL2 small-molecule binders, primary screen, biochemical, small-molecule microarray, 635 nm fluorescence (AID 1126).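 Also: printed compound slides probed with Chrdl2 protein at 4 µg/mL for 1 h at 4 C; score merges 667 nm emission intensity with signal to noise over three replicate slides.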 Particulars: small-molecule microarray binding, fluorescence 635 nm; higher = more signal.
The target of assay [8] is Concanavalin-A (Canavalia ensiformis) (UniProt P02866). The assay is described as follows: ConA small-molecule binders, primary screen, artefact control for SMM control protein annotation, biochemical, small-molecule microarray, Alexa647 label, 635 nm (AID 1127).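 Also: z combines 667 nm emission intensity with signal-to-noise across three replicate slides.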 Particulars: ConA-A647 binding fluorescence, higher = more signal.
Chain of Concanavalin-A (Canavalia ensiformis) (P02866 whole entry, looked up): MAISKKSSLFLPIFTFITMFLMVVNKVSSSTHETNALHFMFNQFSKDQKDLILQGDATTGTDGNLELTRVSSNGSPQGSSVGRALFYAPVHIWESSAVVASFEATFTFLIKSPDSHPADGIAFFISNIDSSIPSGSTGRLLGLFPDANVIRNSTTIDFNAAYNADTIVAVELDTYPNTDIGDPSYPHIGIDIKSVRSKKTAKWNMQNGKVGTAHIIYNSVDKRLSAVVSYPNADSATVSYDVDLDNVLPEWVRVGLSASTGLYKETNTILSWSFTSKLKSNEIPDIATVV
The nature of assay [9]: anti-His antibody binders, primary screen, artefact control for SMM control protein annotation, biochemical, small-molecule microarray, 635 nm fluorescence (AID 1128).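 Also: score merges feature fluorescence with signal-to-noise for each printed compound spot.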 Particulars: anti-His Alexa647 antibody binding, higher = more signal.
Assay [10] concerns Human papillomavirus type 1a E7 protein (residues 1-88). Nature of the assay: HPV1a E7 small-molecule binders, primary screen, biochemical, small-molecule microarray, residues 1-88, 635 nm (AID 1129). As to conditions: small-molecule microarray binding, fluorescence 635 nm; higher = more signal.
Assay [11] concerns the target Focal adhesion kinase 1 (Homo sapiens) (UniProt Q05397). The assay is described as follows: small-molecule microarray binders of FAK, primary screen, biochemical, 635/667 nm fluorescence, BSA, DTT (AID 1130).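 Also: composite of spot emission at 667 nm and signal to noise over triplicate slides.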 As to conditions: PTK2 binding, 635 nm fluorescence, higher = more signal.
The test system of assay [12] is Fibrinogen (Alexa647-labelled). Nature of the assay: fibrinogen binders on compound microarrays, profiling panel, artefact control for SMM control-protein annotation, biochemical, small-molecule microarray, 635/667 nm fluorescence (AID 1131).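 Also: z-score merges 667 nm fluorescence with per-spot signal-to-noise over triplicate slides.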 Particulars: fibrinogen-A647 binding fluorescence, higher = more signal.
The target of assay [13] is Follistatin (Homo sapiens) (UniProt P19883). The assay is described as follows: follistatin binders on small-molecule microarrays, primary screen, biochemical, small-molecule microarray, 635/667 nm fluorescence (AID 1132). As to conditions: FST binding, 635 nm fluorescence, higher = more signal.
Chain of Follistatin (Homo sapiens) (P19883 whole entry, looked up): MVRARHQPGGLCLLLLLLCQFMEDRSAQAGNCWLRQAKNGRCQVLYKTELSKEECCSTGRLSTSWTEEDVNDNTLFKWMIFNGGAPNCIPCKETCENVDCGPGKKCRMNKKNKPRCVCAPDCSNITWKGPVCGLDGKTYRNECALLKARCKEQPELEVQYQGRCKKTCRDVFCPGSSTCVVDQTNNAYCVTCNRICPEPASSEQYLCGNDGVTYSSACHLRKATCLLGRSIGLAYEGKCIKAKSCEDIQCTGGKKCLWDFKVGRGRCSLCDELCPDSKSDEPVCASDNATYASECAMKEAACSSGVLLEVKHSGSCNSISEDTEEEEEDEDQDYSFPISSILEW
In assay [14] the target is Fibroblast growth factor 2 (Homo sapiens) (UniProt P09038). The assay is described as follows: FGF2 binders on small-molecule microarrays, primary screen, biochemical, small-molecule microarray, 635/667 nm fluorescence (AID 1133). Particulars: small-molecule microarray binding, FGF2, fluorescence 635/667; higher = more signal.
Chain of Fibroblast growth factor 2 (Homo sapiens) (P09038 whole entry, looked up): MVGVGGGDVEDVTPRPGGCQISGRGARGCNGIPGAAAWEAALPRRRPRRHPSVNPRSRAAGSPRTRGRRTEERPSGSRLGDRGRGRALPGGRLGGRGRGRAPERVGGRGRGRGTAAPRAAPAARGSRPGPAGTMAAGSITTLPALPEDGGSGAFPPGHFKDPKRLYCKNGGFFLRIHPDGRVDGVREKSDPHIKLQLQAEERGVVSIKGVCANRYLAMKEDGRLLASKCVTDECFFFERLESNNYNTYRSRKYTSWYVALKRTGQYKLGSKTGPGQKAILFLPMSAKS
Assay [15] can be described thus: mitochondrial membrane potential change in A549 cells, profiling panel, cell-based, JC-1 fluorescence, basal, 24 h, 100 nL (AID 1138).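 Also: A549 lung adenocarcinoma cells under basal conditions with no added stimulus; test concentration not given here.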 As to conditions: higher = more signal.
A further assay concerns Lefty1. Nature of the assay: Lefty1 binders on small-molecule microarrays, primary screen, biochemical, small-molecule microarray, 635/667 nm fluorescence (AID 1139). Particulars: small-molecule microarray binding, fluorescence 635/667; higher = more signal.
Assay [16] relates to wheat germ agglutinin (Triticum aestivum), Alexa647-labelled. Nature of the assay: wheat germ agglutinin binders on compound microarrays, profiling panel, artefact control for SMM control-protein annotation, biochemical, small-molecule microarray, 635/667 nm fluorescence (AID 1140).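 Also: score merges 667 nm feature emission with signal to noise over triplicate slides.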 Particulars: WGA-A647 binding, 635 nm fluorescence, higher = more signal.
Assay [17] addresses Luciferin 4-monooxygenase (Photinus pyralis) (UniProt P08659). Nature of the assay: firefly luciferase enzyme inhibitors, primary screen, biochemical, luminescence, purified enzyme, 2006 set (AID 1141).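 Also: cell-free assay with purified firefly luciferase at 100 ng per well in PBS; test concentration not given here.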 As to conditions: SteadyGlo luminescence, 30 min, higher = more signal, called active from +8 up or from −8 down.

Chain of Luciferin 4-monooxygenase (Photinus pyralis) (P08659 whole entry, looked up): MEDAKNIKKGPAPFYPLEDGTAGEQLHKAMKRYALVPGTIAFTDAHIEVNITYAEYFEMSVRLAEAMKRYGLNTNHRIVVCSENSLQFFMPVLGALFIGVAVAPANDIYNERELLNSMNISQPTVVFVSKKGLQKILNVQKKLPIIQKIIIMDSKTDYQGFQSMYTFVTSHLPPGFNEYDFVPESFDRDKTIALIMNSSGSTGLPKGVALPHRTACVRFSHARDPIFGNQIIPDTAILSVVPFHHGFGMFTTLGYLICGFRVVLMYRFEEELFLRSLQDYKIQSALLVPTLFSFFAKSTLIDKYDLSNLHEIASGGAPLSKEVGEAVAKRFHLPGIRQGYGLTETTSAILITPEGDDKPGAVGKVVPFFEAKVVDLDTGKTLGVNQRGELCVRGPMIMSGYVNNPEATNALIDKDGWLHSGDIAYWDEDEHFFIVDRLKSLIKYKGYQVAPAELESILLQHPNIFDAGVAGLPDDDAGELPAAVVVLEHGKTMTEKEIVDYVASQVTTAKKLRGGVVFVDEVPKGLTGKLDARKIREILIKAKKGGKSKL
Chain of Albumin (Bos taurus) (P02769 whole entry, looked up): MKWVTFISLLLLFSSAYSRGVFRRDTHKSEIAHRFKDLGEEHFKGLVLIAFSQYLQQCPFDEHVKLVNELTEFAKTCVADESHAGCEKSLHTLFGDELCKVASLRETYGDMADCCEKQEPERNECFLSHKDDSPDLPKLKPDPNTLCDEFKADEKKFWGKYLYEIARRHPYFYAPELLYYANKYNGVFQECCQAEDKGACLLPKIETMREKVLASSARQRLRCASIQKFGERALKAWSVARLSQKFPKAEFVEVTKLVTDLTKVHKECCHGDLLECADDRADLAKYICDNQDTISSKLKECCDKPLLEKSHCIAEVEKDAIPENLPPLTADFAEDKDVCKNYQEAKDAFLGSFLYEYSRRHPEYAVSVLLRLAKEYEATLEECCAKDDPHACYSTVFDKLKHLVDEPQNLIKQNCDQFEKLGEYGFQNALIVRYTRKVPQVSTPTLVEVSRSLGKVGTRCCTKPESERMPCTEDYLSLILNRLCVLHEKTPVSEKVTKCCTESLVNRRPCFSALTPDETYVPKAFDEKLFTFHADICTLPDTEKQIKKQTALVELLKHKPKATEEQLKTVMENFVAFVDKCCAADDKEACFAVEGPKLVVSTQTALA
Chain of Focal adhesion kinase 1 (Homo sapiens) (Q05397 whole entry, looked up): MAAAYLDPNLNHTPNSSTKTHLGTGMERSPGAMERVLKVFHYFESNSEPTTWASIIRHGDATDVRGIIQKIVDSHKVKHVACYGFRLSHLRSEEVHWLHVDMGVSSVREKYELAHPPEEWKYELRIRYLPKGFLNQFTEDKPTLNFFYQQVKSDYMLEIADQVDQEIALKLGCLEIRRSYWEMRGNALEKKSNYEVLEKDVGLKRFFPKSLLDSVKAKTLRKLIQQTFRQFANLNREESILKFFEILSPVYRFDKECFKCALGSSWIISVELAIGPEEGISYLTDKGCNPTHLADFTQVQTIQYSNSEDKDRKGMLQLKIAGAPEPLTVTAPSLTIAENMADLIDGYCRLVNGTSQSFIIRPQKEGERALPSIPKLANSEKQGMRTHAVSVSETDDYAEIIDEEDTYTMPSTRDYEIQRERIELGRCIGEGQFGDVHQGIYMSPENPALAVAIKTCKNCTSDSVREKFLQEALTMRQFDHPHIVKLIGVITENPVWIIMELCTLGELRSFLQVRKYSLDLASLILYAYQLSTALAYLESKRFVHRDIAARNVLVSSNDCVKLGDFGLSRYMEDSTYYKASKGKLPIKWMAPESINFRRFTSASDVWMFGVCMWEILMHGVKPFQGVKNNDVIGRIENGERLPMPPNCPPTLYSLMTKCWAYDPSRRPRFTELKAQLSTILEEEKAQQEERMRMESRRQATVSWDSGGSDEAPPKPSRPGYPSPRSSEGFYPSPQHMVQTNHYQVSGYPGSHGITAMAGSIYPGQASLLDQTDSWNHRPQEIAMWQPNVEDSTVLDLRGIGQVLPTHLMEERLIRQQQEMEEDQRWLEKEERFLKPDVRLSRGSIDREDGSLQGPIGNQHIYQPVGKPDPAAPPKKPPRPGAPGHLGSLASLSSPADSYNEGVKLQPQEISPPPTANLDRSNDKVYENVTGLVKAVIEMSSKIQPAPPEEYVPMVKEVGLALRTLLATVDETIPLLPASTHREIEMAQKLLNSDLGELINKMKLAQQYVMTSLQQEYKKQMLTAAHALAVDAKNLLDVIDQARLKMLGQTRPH

Regarding `O=C(C1N=C(c2ccc(OCCCO)cc2)N(c2ccccc2)O1)N1CCCCC1` (stereo not given), the composite z-score with Albumin (Bos taurus) is 0.909; in [2], 0.304; in assay [3] it was 0.116; in [4], 0.718; in assay [5], 2.31; in assay [6] it was 0.936. Besides, the composite z-score with Sam68 (KHDRBS1) amounted to 1.29; in assay [7] it was 0.165; in assay [8] it was 1.2; in assay [9], 1.94; in assay [10], 1.25; in [11], 0.634. The composite z-score in assay [12] stood at 1; in assay [13], 1.05; in assay [14], 0.423; with Lefty1, 0.168; in [16] it was 1.31. In addition, the composite Z-score in assay [1] was 1.91 (inactive). The z-score was 0.924 in assay [15] and -10.6 (active) in assay [17].
With `CC(C)=C1C(=O)C(c2ccccc2)=C2CN3C(=O)N(CCc4ccccc4)C(=O)[C@]3(Cc3ccc(C(F)(F)F)cc3)[C@H]21`, the composite z-score in the assay with Albumin (Bos taurus) was determined as 0.682; in assay [2], 0.34; in [3], 0.134; in assay [4], 0.368; in assay [5], 1.95; in [6] it was 0.224. Moreover, the composite z-score in the assay with Sam68 (KHDRBS1) is -0.439; in [7], -2.09; in assay [8], -0.47; in [9], -0.0822; in [10] it was 0.566; in assay [11], 1.01. Further, the composite z-score in assay [12] was -0.0056; in [13] it was 0.0359; in [14] it was -1.29; with Lefty1, -1.16; in assay [16] it was 0.8. Further, the composite Z-score in assay [1] is -0.355 (inactive). For the same compound, the values for the z-score in assay [15] and in assay [17] were 1.57 and 0.359 (inactive), respectively.
Regarding `[N-]=[N+]=Nc1ccccc1C[C@]1(C(=O)O)COC(c2ccc(OCCCO)cc2)=N1`, the composite z-score is 0.638 with Albumin (Bos taurus); 0.0116 in [2]; -0.0501 in assay [3]; 0.856 in assay [4]; 0.143 in assay [5]; -0.165 in assay [6]. The composite z-score is -0.566 in the assay with Sam68 (KHDRBS1); -1.31 in [7]; -0.19 in assay [8]; -0.047 in assay [9]; -0.914 in [10]; 0.0699 in [11]. The composite z-score in assay [12] was -1.45; in [13], -0.224; in assay [14] it was -0.717; with Lefty1 it was -0.843; in [16], 0.396. In [1], the composite Z-score is 0.277 (inactive). Moreover, the z-score was -0.991 in assay [15] and -13.9 (active) in assay [17].
As for `O=C1O[C@@H](c2ccccc2)[C@@H](c2ccccc2)N2[C@@H](c3ccc(OCCO)cc3)[C@]3(C(=O)Nc4ccc(C#CC5=CCCCC5)cc43)[C@@H](C(=O)NC[C@H](O)c3ccccc3)[C@H]12`, the composite z-score is -0.948 with Albumin (Bos taurus); 1.03 in assay [2]; 0.338 in assay [3]; 0.117 in [4]; 1.57 in assay [5]; 0.109 in assay [6]. The composite z-score in the assay on Sam68 (KHDRBS1) is 1.3; in assay [7], 1.16; in assay [8], 1.17; in [9], 2.25; in assay [10], 1.21; in [11], 0.234. The composite z-score in [12] is 0.829; in [13], 1.42; in [14] it was 1.38; in the assay with Lefty1, 1.25; in assay [16], 0.254. Besides, in [1], the composite Z-score was -0.176 (inactive). The z-score is -1.48 in assay [15] and -0.773 (inactive) in assay [17].
As to `CCN(CC)c1ccc(N2CC=CC34O[C@@H]5/C=C\CCCOC(=O)C5[C@H]3C(=O)N(C(C)CO)[C@@H]4C2=O)cc1` (stereo not given in full), the composite z-score with Albumin (Bos taurus) is 0.288; in assay [2], -0.0647; in [3], -0.0862; in [4], 0.732; in assay [5], 0.121; in [6], 0.248. Further, the composite z-score was 0.11 with Sam68 (KHDRBS1); 0.259 in assay [7]; -0.529 in assay [8]; -0.556 in assay [9]; -0.107 in [10]; -0.294 in assay [11]. The composite z-score was -0.158 in [12]; 0.077 in assay [13]; 0.305 in assay [14]; -0.0464 with Lefty1; -0.0344 in [16]. In addition, the composite Z-score in [1] was -0.463 (inactive). Also, the z-score in assay [15] is 1.18; in assay [17], -1.38 (inactive).
For `COCC(=C=CC[C@H](O)c1ccc(CO)o1)CCO`, the composite z-score in the assay with Albumin (Bos taurus) is 0.0697; in assay [2], 0.0066; in assay [3], -0.14; in [4] it was 0.748; in assay [5], 1.27; in assay [6], -0.0497. Also, the composite z-score with Sam68 (KHDRBS1) was 0.601; in [7] it was 0.0549; in assay [8], 0.494; in assay [9] it was 1.28; in assay [10], 0.58; in assay [11] it was 0.646. Moreover, the composite z-score in [12] was determined as 0.501; in [13] it was 1.3; in [14], 1.14; in the assay on Lefty1, 0.915; in assay [16], 0.277. For the same compound, the composite Z-score in assay [1] was 0.701 (inactive). The figures for the z-score in assay [15] and in assay [17] were 0.0889 and -0.561 (inactive), respectively.
